Measurements: ChEMBL document CHEMBL1961873, “Compounds: GSK PKIS; Assays: Nanosyn kinase panel” (2012)

Assays:
[1] = target: Sphingosine kinase 1 (Homo sapiens) (UniProt Q9NYA1); settings: at 1 µM;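 also: mean SPHK1 inhibition value reported from the GSK PKIS kinase panel screen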
[2] = target: T1, Sphingosine kinase 2 (Homo sapiens) (UniProt Q9NRA0); settings: at 0.1 µM
T1 sequence (whole entry): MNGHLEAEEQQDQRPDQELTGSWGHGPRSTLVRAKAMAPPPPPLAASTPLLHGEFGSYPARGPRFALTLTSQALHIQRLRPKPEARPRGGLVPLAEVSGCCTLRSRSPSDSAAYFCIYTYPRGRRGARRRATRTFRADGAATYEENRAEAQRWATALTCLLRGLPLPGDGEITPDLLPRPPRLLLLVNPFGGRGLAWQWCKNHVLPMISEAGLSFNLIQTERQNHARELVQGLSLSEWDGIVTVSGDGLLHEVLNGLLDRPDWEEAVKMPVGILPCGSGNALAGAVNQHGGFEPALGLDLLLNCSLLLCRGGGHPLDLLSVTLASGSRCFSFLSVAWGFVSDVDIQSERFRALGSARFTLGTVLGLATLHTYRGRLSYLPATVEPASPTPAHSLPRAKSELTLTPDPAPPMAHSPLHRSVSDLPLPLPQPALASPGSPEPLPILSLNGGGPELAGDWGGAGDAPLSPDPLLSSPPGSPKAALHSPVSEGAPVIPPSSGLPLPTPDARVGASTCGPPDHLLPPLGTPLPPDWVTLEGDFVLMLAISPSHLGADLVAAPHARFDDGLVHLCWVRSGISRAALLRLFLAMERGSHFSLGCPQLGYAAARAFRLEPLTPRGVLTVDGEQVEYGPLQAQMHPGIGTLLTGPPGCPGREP

[3] = target: T1, Sphingosine kinase 2 (Homo sapiens); settings: at 1 µM
[4] = target: Casein kinase II subunit alpha (Homo sapiens) (UniProt P68400); settings: at 0.1 µM
Casein kinase II subunit alpha (Homo sapiens), sequence (P68400 whole entry, looked up): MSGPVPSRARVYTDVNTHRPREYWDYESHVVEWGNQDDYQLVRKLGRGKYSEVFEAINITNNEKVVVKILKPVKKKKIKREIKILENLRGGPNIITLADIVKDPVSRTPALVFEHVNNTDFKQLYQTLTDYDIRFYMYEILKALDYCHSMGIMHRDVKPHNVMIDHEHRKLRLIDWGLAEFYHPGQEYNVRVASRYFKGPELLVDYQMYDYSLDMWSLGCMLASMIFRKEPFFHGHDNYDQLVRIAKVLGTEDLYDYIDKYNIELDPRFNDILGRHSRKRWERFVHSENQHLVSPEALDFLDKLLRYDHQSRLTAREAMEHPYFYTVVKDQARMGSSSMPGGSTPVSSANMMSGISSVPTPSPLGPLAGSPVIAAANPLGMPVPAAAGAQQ

[5] = target: Casein kinase II subunit alpha (Homo sapiens) (UniProt P68400); settings: at 1 µM
[6] = target: T2, Inhibitor of nuclear factor kappa-B kinase subunit alpha (Homo sapiens) (UniProt O15111); settings: at 0.1 µM
T2 sequence (whole entry): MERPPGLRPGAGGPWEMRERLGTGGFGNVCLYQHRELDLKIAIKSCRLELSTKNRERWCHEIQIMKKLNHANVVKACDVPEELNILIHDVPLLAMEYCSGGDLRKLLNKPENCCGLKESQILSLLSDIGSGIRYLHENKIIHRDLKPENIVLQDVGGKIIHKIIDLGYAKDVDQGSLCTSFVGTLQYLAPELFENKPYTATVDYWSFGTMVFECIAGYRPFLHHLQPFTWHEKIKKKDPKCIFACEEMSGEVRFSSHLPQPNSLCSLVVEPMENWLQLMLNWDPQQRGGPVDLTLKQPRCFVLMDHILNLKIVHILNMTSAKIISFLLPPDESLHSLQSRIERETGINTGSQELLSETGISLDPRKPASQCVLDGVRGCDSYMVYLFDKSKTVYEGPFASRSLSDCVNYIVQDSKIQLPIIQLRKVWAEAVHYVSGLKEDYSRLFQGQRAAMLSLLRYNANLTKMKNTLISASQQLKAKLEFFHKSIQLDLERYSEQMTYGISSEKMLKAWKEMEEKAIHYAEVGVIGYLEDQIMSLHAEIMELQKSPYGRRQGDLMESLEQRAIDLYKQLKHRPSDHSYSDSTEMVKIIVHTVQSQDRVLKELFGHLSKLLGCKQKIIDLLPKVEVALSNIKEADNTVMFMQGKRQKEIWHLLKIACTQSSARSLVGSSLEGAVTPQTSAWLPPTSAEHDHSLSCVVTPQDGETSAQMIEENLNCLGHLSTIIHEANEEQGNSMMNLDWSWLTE

[7] = target: T2, Inhibitor of nuclear factor kappa-B kinase subunit alpha (Homo sapiens); settings: at 1 µM
[8] = target: T3, Inhibitor of nuclear factor kappa-B kinase subunit beta (Homo sapiens) (UniProt O14920); settings: at 0.1 µM
T3 sequence (whole entry): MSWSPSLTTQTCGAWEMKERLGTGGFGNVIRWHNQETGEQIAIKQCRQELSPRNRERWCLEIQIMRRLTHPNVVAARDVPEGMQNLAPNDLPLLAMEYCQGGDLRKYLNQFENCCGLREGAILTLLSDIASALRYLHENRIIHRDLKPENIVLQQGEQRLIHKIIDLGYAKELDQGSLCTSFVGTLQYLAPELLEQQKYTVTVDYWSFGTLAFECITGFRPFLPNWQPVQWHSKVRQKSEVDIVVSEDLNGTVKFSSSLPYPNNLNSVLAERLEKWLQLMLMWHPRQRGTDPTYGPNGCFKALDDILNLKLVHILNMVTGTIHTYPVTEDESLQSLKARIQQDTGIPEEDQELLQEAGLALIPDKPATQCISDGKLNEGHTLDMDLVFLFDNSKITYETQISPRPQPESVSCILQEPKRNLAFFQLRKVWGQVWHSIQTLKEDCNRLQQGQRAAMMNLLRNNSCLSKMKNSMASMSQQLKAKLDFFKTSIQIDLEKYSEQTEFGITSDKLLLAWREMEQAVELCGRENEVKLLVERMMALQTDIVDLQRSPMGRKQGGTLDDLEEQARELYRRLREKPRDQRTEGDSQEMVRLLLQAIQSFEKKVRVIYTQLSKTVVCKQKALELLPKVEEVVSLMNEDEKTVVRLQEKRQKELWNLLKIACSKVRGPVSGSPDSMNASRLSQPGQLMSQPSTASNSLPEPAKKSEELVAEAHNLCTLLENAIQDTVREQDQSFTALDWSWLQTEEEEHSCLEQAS

[9] = target: T3, Inhibitor of nuclear factor kappa-B kinase subunit beta (Homo sapiens); settings: at 1 µM
[10] = target: T4, Inhibitor of nuclear factor kappa-B kinase subunit epsilon (Homo sapiens) (UniProt Q14164); settings: at 0.1 µM
T4 sequence (whole entry): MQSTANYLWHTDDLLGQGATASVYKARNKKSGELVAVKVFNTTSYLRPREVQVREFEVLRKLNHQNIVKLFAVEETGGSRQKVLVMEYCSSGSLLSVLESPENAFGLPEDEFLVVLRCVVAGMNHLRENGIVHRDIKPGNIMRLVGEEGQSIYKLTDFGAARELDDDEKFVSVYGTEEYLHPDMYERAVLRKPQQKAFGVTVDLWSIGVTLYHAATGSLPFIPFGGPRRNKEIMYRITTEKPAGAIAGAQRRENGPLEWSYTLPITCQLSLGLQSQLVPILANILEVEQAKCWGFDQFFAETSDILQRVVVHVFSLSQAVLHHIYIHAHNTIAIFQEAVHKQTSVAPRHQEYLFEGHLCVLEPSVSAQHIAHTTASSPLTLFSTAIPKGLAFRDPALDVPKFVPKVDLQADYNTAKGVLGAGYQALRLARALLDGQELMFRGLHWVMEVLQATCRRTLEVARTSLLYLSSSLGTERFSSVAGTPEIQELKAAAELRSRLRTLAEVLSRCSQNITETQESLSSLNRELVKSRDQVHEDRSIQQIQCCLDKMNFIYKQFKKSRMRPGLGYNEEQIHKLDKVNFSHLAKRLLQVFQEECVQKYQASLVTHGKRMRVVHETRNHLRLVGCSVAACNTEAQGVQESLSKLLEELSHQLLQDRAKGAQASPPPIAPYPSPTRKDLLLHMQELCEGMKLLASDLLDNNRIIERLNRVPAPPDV

[11] = target: T4, Inhibitor of nuclear factor kappa-B kinase subunit epsilon (Homo sapiens); settings: at 1 µM
[12] = target: T5, Serine/threonine-protein kinase Nek1 (Homo sapiens) (UniProt Q96PY6); settings: at 0.1 µM
T5 sequence (whole entry): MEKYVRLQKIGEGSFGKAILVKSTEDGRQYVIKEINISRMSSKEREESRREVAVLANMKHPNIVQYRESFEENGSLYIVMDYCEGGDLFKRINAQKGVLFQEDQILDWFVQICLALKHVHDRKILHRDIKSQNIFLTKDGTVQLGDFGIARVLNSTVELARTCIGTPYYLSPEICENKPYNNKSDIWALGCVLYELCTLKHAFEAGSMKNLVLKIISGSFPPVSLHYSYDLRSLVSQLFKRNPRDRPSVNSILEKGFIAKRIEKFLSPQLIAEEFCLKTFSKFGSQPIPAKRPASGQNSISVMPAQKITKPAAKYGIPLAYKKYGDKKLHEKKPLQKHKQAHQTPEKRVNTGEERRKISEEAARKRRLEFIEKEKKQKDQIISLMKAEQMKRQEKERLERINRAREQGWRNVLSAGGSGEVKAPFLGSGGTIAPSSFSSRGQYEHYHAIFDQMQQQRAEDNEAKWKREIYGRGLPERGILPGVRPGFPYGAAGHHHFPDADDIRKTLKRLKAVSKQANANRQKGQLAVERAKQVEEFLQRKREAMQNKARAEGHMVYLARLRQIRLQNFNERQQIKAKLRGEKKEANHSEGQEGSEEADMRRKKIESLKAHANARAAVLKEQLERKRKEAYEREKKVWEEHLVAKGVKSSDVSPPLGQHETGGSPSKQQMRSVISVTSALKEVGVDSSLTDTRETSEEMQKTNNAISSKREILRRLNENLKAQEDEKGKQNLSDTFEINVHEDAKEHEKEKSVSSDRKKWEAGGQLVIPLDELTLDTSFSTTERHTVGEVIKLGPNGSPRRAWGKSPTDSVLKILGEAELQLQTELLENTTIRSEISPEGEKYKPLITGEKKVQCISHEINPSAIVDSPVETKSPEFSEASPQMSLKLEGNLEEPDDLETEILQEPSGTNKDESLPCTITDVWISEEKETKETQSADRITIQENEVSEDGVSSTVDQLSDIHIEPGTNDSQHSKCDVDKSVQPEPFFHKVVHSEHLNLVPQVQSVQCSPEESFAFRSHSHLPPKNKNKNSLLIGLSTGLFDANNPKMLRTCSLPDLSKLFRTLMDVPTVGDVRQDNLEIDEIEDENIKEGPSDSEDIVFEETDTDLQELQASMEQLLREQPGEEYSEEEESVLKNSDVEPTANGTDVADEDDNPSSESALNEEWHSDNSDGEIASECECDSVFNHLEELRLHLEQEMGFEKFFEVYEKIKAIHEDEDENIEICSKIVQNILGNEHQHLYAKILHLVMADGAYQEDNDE

[13] = target: T5, Serine/threonine-protein kinase Nek1 (Homo sapiens); settings: at 1 µM
[14] = target: T6, Serine/threonine-protein kinase Nek2 (Homo sapiens) (UniProt P51955); settings: at 0.1 µM
T6 sequence (whole entry): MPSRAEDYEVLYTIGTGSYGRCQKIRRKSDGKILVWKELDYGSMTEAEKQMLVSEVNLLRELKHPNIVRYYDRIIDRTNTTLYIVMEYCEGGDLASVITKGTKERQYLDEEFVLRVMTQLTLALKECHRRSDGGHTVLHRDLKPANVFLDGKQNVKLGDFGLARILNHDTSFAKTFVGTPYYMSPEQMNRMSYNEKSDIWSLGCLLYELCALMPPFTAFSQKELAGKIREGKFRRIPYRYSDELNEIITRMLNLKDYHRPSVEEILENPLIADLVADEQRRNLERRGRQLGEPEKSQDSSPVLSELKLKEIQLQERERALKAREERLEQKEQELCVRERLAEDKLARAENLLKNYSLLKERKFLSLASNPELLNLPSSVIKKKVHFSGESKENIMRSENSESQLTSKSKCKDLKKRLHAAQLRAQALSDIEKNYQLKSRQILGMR

[15] = target: T6, Serine/threonine-protein kinase Nek2 (Homo sapiens); settings: at 1 µM
[16] = target: Serine/threonine-protein kinase Nek6 (Homo sapiens) (UniProt Q9HC98); settings: at 0.1 µM
Serine/threonine-protein kinase Nek6 (Homo sapiens), sequence (Q9HC98 whole entry): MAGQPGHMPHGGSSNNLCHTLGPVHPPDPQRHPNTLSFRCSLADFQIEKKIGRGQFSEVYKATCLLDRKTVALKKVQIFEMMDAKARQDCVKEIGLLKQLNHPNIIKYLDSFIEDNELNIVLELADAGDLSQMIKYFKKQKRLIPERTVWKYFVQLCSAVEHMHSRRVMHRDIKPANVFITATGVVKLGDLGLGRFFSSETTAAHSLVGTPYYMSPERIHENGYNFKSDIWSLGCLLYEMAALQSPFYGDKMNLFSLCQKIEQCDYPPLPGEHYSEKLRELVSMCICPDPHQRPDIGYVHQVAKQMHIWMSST

[17] = target: Serine/threonine-protein kinase Nek6 (Homo sapiens) (UniProt Q9HC98); settings: at 1 µM
[18] = target: Serine/threonine-protein kinase Nek7 (Homo sapiens) (UniProt Q8TDX7); settings: at 0.1 µM
Serine/threonine-protein kinase Nek7 (Homo sapiens), sequence (Q8TDX7 whole entry, looked up): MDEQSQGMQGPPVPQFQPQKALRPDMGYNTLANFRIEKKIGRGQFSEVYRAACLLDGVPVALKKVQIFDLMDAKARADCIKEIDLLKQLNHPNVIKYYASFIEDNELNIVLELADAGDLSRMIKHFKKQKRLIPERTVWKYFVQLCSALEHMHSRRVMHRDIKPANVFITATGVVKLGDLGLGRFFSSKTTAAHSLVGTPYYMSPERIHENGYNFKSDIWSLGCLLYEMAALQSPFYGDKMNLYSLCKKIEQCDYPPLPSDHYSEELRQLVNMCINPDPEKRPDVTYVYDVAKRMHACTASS

[19] = target: Serine/threonine-protein kinase Nek7 (Homo sapiens) (UniProt Q8TDX7); settings: at 1 µM
[20] = target: T7, Serine/threonine-protein kinase Nek9 (Homo sapiens) (UniProt Q8TD19); settings: at 0.1 µM;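 also: reported value is the mean percent inhibition of NEK9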
T7 sequence (whole entry): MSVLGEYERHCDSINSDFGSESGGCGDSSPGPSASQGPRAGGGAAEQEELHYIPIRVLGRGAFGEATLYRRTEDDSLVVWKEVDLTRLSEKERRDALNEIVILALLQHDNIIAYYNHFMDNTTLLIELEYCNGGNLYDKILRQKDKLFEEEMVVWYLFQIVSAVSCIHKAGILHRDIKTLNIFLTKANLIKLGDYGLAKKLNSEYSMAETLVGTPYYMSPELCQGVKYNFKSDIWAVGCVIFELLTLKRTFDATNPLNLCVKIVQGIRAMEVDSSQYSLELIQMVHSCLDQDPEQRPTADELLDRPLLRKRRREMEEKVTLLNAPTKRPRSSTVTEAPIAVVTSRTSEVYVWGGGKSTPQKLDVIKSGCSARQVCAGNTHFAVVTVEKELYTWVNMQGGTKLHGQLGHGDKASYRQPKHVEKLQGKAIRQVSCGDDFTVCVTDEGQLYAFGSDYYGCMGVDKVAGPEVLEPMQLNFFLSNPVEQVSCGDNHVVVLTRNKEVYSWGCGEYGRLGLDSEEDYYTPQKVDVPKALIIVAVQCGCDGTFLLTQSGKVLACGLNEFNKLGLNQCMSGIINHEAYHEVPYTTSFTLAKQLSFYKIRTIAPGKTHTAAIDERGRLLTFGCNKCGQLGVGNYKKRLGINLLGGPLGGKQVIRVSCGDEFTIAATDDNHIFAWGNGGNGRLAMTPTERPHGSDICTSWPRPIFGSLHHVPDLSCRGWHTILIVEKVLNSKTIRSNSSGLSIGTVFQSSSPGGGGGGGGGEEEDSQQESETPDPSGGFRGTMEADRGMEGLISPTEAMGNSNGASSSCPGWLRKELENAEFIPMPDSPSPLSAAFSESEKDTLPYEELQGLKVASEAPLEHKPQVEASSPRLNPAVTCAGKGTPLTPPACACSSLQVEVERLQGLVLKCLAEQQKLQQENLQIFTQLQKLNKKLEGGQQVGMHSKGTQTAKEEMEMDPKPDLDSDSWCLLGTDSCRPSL

Sphingosine kinase 1 (Homo sapiens), sequence (Q9NYA1 whole entry): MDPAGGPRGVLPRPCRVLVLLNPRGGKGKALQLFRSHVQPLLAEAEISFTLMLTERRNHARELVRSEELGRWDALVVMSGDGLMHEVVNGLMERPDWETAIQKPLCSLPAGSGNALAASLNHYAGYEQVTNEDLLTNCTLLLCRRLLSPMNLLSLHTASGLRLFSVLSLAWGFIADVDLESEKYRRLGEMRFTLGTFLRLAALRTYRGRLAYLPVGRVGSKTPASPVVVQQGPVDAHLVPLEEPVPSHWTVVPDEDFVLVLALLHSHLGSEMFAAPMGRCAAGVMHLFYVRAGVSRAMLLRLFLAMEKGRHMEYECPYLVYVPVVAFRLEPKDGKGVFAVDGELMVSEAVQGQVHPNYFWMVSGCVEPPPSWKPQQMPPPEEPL

Structure (SMILES)	inhibition [1]	inhibition [2]	inhibition [3]	inhibition [4]	inhibition [5]	inhibition [6]	inhibition [7]	inhibition [8]	inhibition [9]	inhibition [10]	inhibition [11]	inhibition [12]	inhibition [13]	inhibition [14]	inhibition [15]	inhibition [16]	inhibition [17]	inhibition [18]	inhibition [19]	inhibition [20]
COc1cc(/C=N/Nc2ncnc3c2cnn3C(C)C)ccc1O	7.48%	-1.04%	1.89%	2.91%	11.8%	-0.1%	-0.51%	2.79%	-2.39%	1.71%	1.92%	2.42%	10.4%	2.62%	6.4%	2.57%	1.52%	5.39%	2.72%	-0.27%
COC(=O)c1cncc(/C=C/c2c(C)cc(O)cc2C)c1	-4%	-0.39%	-0.47%	3.51%	11.9%	3.28%	5.67%	4.7%	7.41%	8.93%	8.63%	1.51%	3.23%	4.54%	3.91%	0.94%	4.21%	2.47%	1.56%	2.09%
